Experimental findings from PubChem BioAssay are described below.

Active and inactive are the calls of the source.

Assay [1] concerns Human papillomavirus type 1a protein E7 (residues 44-93). As to the kind of experiment: HPV1a E7 fragment binders on microarrays, primary screen, biochemical, small-molecule microarray, residues 44-93, 635 nm fluorescence (AID 1108).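 Further: E7 fragment applied at 1 µg/mL in TBST for 1 h at 4 C; score combines spot fluorescence with its signal to noise ratio.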 The following applies: small-molecule microarray binding, fluorescence 635 nm; higher = more signal.
Assay [2] is described as follows: modulators of HCV replicon luciferase signal, primary screen, HCV replication inhibitor project, Huh7 cells, luciferase reporter (AID 1109).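 Further: huh7 hepatoma cells harbouring a luciferase neomycin HCV replicon reporter; luciferase luminescence as measure of HCV replicon replication; test concentration not given here.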 The following applies: 48 h, higher = more signal.
In assay [3] the target is Left-right determination factor 2 (Homo sapiens) (UniProt O00292). As to the kind of experiment: LEFTY2 binders on small-molecule microarrays, primary screen, biochemical, small-molecule microarray, 635 nm fluorescence scan (AID 1110). The following applies: LEFTY2 binding, higher = more signal.
Assay [4] addresses Calmodulin-1 (Homo sapiens) (UniProt P0DP23). As to the kind of experiment: CALM1 binders on microarrays, EGTA buffer, profiling panel, biochemical, small-molecule microarray, Cy5-labelled CALM1 (AID 1111).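 Further: labelled calmodulin applied in Tris saline Tween buffer holding calcium plus EGTA and DTT.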 To be noted: Cy5-CALM1 binding fluorescence, higher = more signal.
For assay [5] the target is unchanged. As to the kind of experiment: calcium-bound CALM1 binders on microarrays, profiling panel, artefact control for SMM control-protein annotation, biochemical, small-molecule microarray, Cy5-labelled CALM1, plus calcium (AID 1112).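 Further: score merges spot fluorescence with signal to noise from triplicate slides.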 To be noted: Cy5-CALM1 binding fluorescence, higher = more signal.
A short description of assay [6]: small-molecule microarray binders of probe aWnt5a, primary screen, biochemical, biotinylated probe, 635/667 nm fluorescence (AID 1113).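 Further: score merges 667 nm fluorescence intensity with signal-to-noise per printed feature.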 To be noted: higher = more signal.
Assay [7] in a line: small-molecule microarray binders of probe aShh, primary screen, biochemical, biotinylated probe, 635/667 nm fluorescence (AID 1114).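 Further: probe is biotin-labelled aShh protein from a stem cell growth factor screen; measures binding of labelled protein to compounds printed on the slide; score merges feature fluorescence at 667 nm with signal-to-noise.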 The following applies: higher = more signal.
Assay [8] in a line: small-molecule microarray binders of probe aNog, primary screen, biochemical, biotinylated probe, 635/667 nm fluorescence (AID 1115).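 Further: probe is biotinylated aNog protein used at 0.15 µg/mL for 1 h at 4 C; z-score combines 667 nm fluorescence of each spot with its signal to noise.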 The following applies: higher = more signal.
The target in assay [9] is Torsin-1A-interacting protein 1 (Homo sapiens) (UniProt Q5JTV8). As to the kind of experiment: LAP1 binders from COS7 cell lysate, primary screen, small-molecule microarray, 635/667 nm fluorescence (AID 1116). The following applies: COS7-hLAP1 lysate binding, 635 nm fluorescence, higher = more signal.
The target in assay [10] is Alpha-bungarotoxin (Bungarus multicinctus) (UniProt P60615). As to the kind of experiment: alpha-bungarotoxin binders on microarray, profiling panel, artefact control for SMM control protein annotation, biochemical, small-molecule microarray, Alexa647 label, 635/667 nm fluorescence (AID 1117). The following applies: alpha-BTX-A647 binding fluorescence, higher = more signal.

A further assay has as its target Albumin (Bos taurus) (UniProt P02769). As to the kind of experiment: bovine serum albumin binders on microarray, profiling panel, artefact control for SMM control protein annotation, biochemical, small-molecule microarray, Alexa647 label, 635/667 nm fluorescence (AID 1118).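 Further: score merges 667 nm emission intensity and signal-to-noise per printed compound spot.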 To be noted: BSA-A647 binding, fluorescence 635 nm, higher = more signal.
Assay [11] can be described thus: small-molecule microarray binders of probe aXIP, primary screen, biochemical, NeuroSMM set, 635/667 nm fluorescence (AID 1119).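 Further: probe is the protein aXip251-270 applied at 1 µg/mL to compound-printed slides; binding of probe to printed compounds measured as 667 nm fluorescence plus signal to noise.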 To be noted: higher = more signal, called active from +8 up or from −8 down.
A short description of assay [12]: small-molecule binders of probe aNOTCH3, primary screen, biochemical, small-molecule microarray, 635/667 nm fluorescence (AID 1120).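 Further: probe is a biotin-tagged antibody raised against NOTCH3 rather than NOTCH3 protein; score merges spot fluorescence near 667 nm with spot signal to noise.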 To be noted: higher = more signal.
A short description of assay [13]: small-molecule binders of probe aNOTCH2, primary screen, biochemical, small-molecule microarray, 635/667 nm fluorescence (AID 1121).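 Further: score merges feature fluorescence read at 667 nm with its signal to noise.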 The following applies: higher = more signal.
Assay [14] addresses Carbonic anhydrase 2 (Homo sapiens) (UniProt P00918). As to the kind of experiment: CAII small-molecule binders, profiling panel, biochemical, small-molecule microarray, Alexa647-labelled CAII (AID 1122). To be noted: CAII-A647 binding fluorescence, higher = more signal.
Assay [15] in a line: COS7 lysate on small-molecule microarray, probe aHis, 635 nm (AID 1123).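 Further: z-score combines 667nm fluorescence intensity with signal-to-noise per printed compound spot.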 The following applies: COS7 cell lysate, fluorescence, higher = more signal.
Assay [16] in a line: compound binding in COS7 lysate, probe aLAP1, primary screen, cell lysate, small-molecule microarray (AID 1124).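 Further: lysate comes from COS7 cells expressing LAP1 and is applied at 0.3 µg/mL; score merges spot fluorescence near 667 nm with signal-to-noise over triplicate slides.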 The following applies: probe aLAP1, fluorescence, higher = more signal.
A further assay has as its system Sam68 (KHDRBS1). As to the kind of experiment: Sam68 small-molecule binders, primary screen, biochemical, small-molecule microarray, 635 nm fluorescence (AID 1125).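 Further: score merges 667 nm channel intensity with signal to noise over triplicate slides.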 The following applies: small-molecule microarray binding, higher = more signal.
Assay [17] relates to Chordin-like protein 2 (CHRDL2). As to the kind of experiment: CHRDL2 small-molecule binders, primary screen, biochemical, small-molecule microarray, 635 nm fluorescence (AID 1126).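 Further: printed compound slides probed with Chrdl2 protein at 4 µg/mL for 1 h at 4 C; score merges 667 nm emission intensity with signal to noise over three replicate slides.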 To be noted: small-molecule microarray binding, fluorescence 635 nm; higher = more signal.
Assay [18] deals with Concanavalin-A (Canavalia ensiformis) (UniProt P02866). As to the kind of experiment: ConA small-molecule binders, primary screen, artefact control for SMM control protein annotation, biochemical, small-molecule microarray, Alexa647 label, 635 nm (AID 1127).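 Further: z combines 667 nm emission intensity with signal-to-noise across three replicate slides.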 To be noted: ConA-A647 binding fluorescence, higher = more signal.
Chain of Concanavalin-A (Canavalia ensiformis) (P02866 whole entry, looked up): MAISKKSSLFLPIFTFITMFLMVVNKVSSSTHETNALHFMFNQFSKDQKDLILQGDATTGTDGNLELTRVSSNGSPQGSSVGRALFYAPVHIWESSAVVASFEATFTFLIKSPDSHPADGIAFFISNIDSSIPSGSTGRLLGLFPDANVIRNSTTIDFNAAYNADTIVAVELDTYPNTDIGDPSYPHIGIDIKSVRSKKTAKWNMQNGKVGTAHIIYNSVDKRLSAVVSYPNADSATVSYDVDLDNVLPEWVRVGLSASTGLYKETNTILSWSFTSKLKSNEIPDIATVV

Chain of Torsin-1A-interacting protein 1 (Homo sapiens) (Q5JTV8 whole entry, looked up): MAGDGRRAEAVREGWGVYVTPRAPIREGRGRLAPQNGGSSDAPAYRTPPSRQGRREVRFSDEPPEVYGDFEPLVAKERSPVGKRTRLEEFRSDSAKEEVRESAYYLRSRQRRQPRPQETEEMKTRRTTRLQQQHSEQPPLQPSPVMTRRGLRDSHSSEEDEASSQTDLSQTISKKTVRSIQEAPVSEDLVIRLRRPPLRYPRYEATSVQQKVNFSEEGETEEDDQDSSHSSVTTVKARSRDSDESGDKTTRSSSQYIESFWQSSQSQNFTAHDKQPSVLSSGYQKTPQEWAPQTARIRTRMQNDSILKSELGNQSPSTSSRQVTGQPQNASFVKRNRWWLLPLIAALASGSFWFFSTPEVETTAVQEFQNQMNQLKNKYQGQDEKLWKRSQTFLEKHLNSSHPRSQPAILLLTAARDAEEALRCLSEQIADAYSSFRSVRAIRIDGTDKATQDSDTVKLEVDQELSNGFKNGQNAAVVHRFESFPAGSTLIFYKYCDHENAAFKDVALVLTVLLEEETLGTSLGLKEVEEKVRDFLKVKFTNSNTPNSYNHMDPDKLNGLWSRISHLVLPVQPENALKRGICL
Chain of Left-right determination factor 2 (Homo sapiens) (O00292 whole entry, looked up): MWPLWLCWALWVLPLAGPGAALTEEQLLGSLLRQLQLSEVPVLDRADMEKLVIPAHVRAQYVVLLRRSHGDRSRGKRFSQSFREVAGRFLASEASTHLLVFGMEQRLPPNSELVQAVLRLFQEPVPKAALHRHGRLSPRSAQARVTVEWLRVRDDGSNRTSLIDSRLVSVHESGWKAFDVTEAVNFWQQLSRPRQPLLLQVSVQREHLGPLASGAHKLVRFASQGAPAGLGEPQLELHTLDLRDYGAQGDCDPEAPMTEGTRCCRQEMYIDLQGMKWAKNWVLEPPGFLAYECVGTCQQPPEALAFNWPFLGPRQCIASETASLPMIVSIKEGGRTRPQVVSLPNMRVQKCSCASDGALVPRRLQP
Chain of Alpha-bungarotoxin (Bungarus multicinctus) (P60615 whole entry, looked up): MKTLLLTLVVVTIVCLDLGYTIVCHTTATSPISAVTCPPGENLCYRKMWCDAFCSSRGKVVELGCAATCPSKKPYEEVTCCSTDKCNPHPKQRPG
Chain of Albumin (Bos taurus) (P02769 whole entry, looked up): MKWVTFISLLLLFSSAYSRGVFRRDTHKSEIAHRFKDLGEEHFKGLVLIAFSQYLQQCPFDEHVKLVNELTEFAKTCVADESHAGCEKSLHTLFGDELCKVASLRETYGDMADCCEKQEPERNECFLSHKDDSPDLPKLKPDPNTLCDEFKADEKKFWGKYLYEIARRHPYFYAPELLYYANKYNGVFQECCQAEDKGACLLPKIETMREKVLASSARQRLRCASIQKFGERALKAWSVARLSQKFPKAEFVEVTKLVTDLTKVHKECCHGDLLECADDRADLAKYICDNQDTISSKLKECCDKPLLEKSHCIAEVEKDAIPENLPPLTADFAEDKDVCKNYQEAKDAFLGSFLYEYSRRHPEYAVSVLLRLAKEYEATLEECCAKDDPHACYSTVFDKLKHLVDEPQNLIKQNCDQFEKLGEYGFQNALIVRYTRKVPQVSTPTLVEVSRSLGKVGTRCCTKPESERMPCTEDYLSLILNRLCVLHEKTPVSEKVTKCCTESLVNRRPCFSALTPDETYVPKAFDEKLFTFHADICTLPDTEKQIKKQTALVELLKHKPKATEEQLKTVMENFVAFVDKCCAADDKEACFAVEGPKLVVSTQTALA

As to `CCN(CC)c1ccc(N2CC=CC34O[C@@H]5C=CCCOC(=O)C5[C@H]3C(=O)N(CCO)[C@@H]4C2=O)cc1` (stereo not given in full), the composite z-score is -0.595 in assay [1]; -1.37 in assay [3]; -0.547 in assay [4]; -0.183 in assay [5]; -0.214 in assay [6]; -0.26 in assay [7]. Also, the composite z-score is 2.13 in assay [8]; -1.01 in assay [9]; 0.253 in assay [10]; 0.0715 in the assay with Albumin (Bos taurus); -0.341 in assay [12]; -0.158 in assay [13]. In addition, the composite z-score in assay [14] was 0.898; in assay [15], -0.724; in assay [16] it was 0.624; with Sam68 (KHDRBS1) it was -0.661; in assay [17], -0.414; in [18] it was -2.06. The z-score in assay [2] was -0.362. Besides, the composite Z-score in [11] was -0.296 (inactive).

As for `COc1ccc([Si](C)(C)[C@@H]2[C@@H](CC(=O)N3Cc4ccccc4C[C@H]3CO)O[C@]3(C(=O)N(Cc4ccc(N5CCC5=O)cc4)c4ccccc43)[C@H]2C)cc1`, the composite z-score in assay [1] is 1.02; in assay [3] it was 0.759; in [4] it was 1.04; in assay [5], -0.0245; in [6] it was -0.124; in assay [7] it was -0.16. In addition, the composite z-score in assay [8] is -0.388; in assay [9], 1.24; in assay [10], 0.963; with Albumin (Bos taurus), 0.502; in assay [12], -0.0362; in [13], -0.234. Moreover, the composite z-score is 0.337 in [14]; 1.14 in assay [15]; 0.421 in [16]; 1.24 in the assay with Sam68 (KHDRBS1); 1.19 in [17]; 1.08 in [18]. Moreover, the z-score in [2] was -3.58. In assay [11], the composite Z-score was -0.0662 (inactive).

`CC(=O)N1CC(C(O)C2C=CC3C(=O)NC(=O)C3N2Nc2ccc(Cl)cc2Cl)c2ccccc21` (stereo not given): the composite z-score in [1] is 0.759; in [3], -0.138; in [4], 1.18; in assay [5], 0.789; in assay [6], 0.0437; in [7], 0.806. The composite z-score is 1.5 in assay [8]; 0.033 in assay [9]; 0.869 in assay [10]; 0.892 in the assay with Albumin (Bos taurus); -0.0077 in [12]; 0.108 in [13]. Moreover, the composite z-score in assay [14] was 0.693; in assay [15], 2.36; in assay [16], -0.0203; in the assay on Sam68 (KHDRBS1) it was 0.99; in [17] it was 0.237; in assay [18], 0.732. This molecule showed a z-score in assay [2] of -0.819. Besides, the composite Z-score in [11] is 0.0413 (inactive).

For the molecule `NC(=O)[C@@H]1[C@H]2C(=O)O[C@H](c3ccccc3)[C@H](c3ccccc3)N2[C@H](c2ccc(OCCO)cc2)[C@@]12C(=O)Nc1ccc(C#CCCO)cc12`, the composite z-score in [1] was -1.04; in assay [3], -0.483; in assay [4], 1.09; in assay [5], 0.209; in [6], 0.0973; in assay [7] it was 0.166. Besides, the composite z-score in assay [8] was -0.329; in assay [9], 0.628; in [10], 1.13; in the assay with Albumin (Bos taurus) it was 0.629; in [12] it was -0.12; in assay [13], -0.0681. The composite z-score is 0.407 in [14]; 0.661 in assay [15]; 0.959 in [16]; 0.837 with Sam68 (KHDRBS1); -0.178 in assay [17]; 0.557 in assay [18]. Besides, in assay [2], the z-score is -1.41. In addition, in [11], the composite Z-score was 0.238 (inactive).

Take `Cc1ccc(N2C(=O)c3ccccc3[C@](C)(C(=O)NCc3ccccc3)[C@@H]2c2ccc(CO)cc2)nc1`: the composite z-score in [1] was -0.192; in assay [3], -0.0146; in assay [4], -0.416; in [5] it was -0.497; in assay [6], 0.0079; in assay [7], -0.0837. Moreover, the composite z-score in assay [8] is -0.108; in assay [9], 0.263; in assay [10], -0.3; with Albumin (Bos taurus), -0.377; in assay [12], 0.0311; in assay [13], 0.0611. Further, the composite z-score is 0.764 in assay [14]; 0.688 in assay [15]; 0.656 in assay [16]; -0.316 in the assay on Sam68 (KHDRBS1); 0.408 in [17]; 0.0943 in [18]. In [2], this molecule had a z-score of 0.478. Moreover, the composite Z-score in assay [11] was -0.446 (inactive).
